In PubChem BioAssay AID743279 (National Center for Advancing Translational Sciences (NCATS), 2014):
Out of some 360,000 compounds screened, about 17,000 (4.7%) were called active. About 5% were inconclusive and are not listed. Cut-off read from the data, not from the text of the source: active = activity change below about -50%; inconclusive = mostly about -30% to -49%; inactive = weaker than that. Shown is part of a subset that was picked to be rich in actives.

Assay: qHTS for Inhibitors of Inflammasome Signaling: IL-1-beta AlphaLISA Primary Screen
Details: THP-1 LPS/ATP IL-1B secretion, 16 h; at 57.5 µM, active compounds read low
Procedure, shortened: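 THP-1 cells pretreated 1 hr with compounds (up to 57.5 uM final), then stimulated with LPS (250 ng/mL final) plus ATP (1.25 mM final); secreted IL-1B measured by AlphaLISA after 16 hr, decreased signal indicating inhibition.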
% is set by controls: 0 for no effect and ±100 for the full control effect.

Activity change, inactive:
COc1ccc(NS(=O)(=O)c2cc(NC(=O)CC(=O)c3ccc([N+](=O)[O-])cc3)ccc2C)cc1 -19.6%
C=CCn1c(CC(=O)Nc2cccc(OC)c2)nnc1SCC(=O)NC1CCCCC1 -18.6%
O=C(Nc1ccc(N2CCN(C(=O)c3ccccc3)CC2)c(Cl)c1)c1ncn[nH]1 -4.07%
COc1cc(OC)cc(C(=O)NNC(=O)Cc2cccs2)c1 -1.89%
Cc1ccc(C(=O)Nc2nc(N)n(-c3ccccc3)n2)cc1 -8.07%
O=C(Nc1ccc(F)cc1)Nc1nnc([C@H]2C[C@H](O)[C@@H](CO)O2)s1 -12.8%
Cc1ccc(CNC(=O)c2cccnc2Cl)cc1 55.4%
CC(C)Cc1nnc(N)s1 -2.84%
COc1cc(CN2CCCN(C)CC2)c([N+](=O)[O-])cc1OC 26.5%
CC1CCN(C(=S)c2cccc(O)c2)CC1 10.7%
O=C(NNC1=C(C(=O)C(F)(F)F)CCC1)c1ccncc1 28.1%
O=S(=O)(c1ccc(Cl)cc1)c1nc(-c2ccco2)oc1N1CCCCC1 -10.9%
CC(NC(=S)Nc1ccccc1)C1COc2ccccc2O1 (configuration not stated) -4.51%
CCC(C)(C)NC(=O)CN(Cc1cccs1)C(=O)CNS(=O)(=O)c1ccc(F)cc1 4.73%
CNS(=O)(=O)c1cccc(C(=O)OCC(=O)N2c3ccccc3NC(=O)C2(C)C)c1 11.2%
CCOc1ccccc1NS(=O)(=O)c1c[nH]c(C(=O)OC)c1 5.96%
O=C(NC1CCCCCC1)C1CCN(C(=O)c2ccc(Cl)cc2)CC1 9.37%
CC1Cc2ccccc2N1S(=O)(=O)c1cccc(C(=O)NCC(c2ccco2)N2CCCC2)c1 (configuration not stated) -6.87%
Cc1cc(C)cc(C(=O)N2CCN=C2SCc2ccc([N+](=O)[O-])cc2)c1 7.28%
O=C1NN(c2ccccc2)C(=O)/C1=C/c1ccc(-c2cccc(C(=O)O)c2)o1 -4.59%
COc1ccc(C(=O)Nc2ccc(F)cc2F)cc1 -11.8%
CCN(CC)c1ccc(C(=O)Nn2c(C)nc3ccccc3c2=O)cc1 18.5%
COc1cccc(C(O)Cc2nc3ccccc3n2C)c1OC (configuration not stated) 11.4%
CCOC1=C2CN(S(=O)(=O)c3ccc(C)cc3)[C@H](c3cccs3)C[C@H]2[C@H]2C(=O)N(c3ccccc3)C(=O)[C@H]2C1 91.6%
COC(=O)Cc1c(-c2[nH]c3ccccc3c2CC(=O)OC)[nH]c2ccccc12 0%
CN(C)Cc1ccc(F)cc1Sc1cc(Cl)ccc1Cl 4.08%
O=C1CC[C@@H](C(=O)N2CSC[C@@H]2C(=O)Nc2ccc(C(F)(F)F)cc2)N1 -1.13%
COc1ccc(-c2nn(-c3ccccc3)cc2CN2CCCO2)c(F)c1 -28.9%
Cc1ccc(CN2CCN(Cc3cn(C)nc3-c3ccccc3)CC2CCO)o1 (configuration not stated) 40.4%
COc1ccc2c(c1)CCCO[C@]21O[C@H](CCO)C[C@H](O)[C@H]1O 24.3%
COC(=O)c1ccc(CN2C(=O)C(Cc3ccccc3)ON=C2c2ncccc2C)o1 (configuration not stated) 0%
CC(C)CNC(=O)C1(C)CCCN1C(=O)CSc1ccccc1 (configuration not stated) 24.3%
Cc1cc(/C=C2/SC(=O)N(CC(=O)N3CCCC3)C2=O)ccc1N1CCOCC1 -23.5%
Cc1cccn2c(=O)c(/C=C(\C#N)C(N)=O)c(N3CCCCCC3)nc12 -18.7%
COc1ccc(CCn2c(=N)c(C(=O)NCC3CCCO3)cc3c(=O)n4cccc(C)c4nc32)cc1OC (configuration not stated) -11.6%
COc1ccc(C(C)C)cc1-c1ccc2nncn2c1 15.9%
Cc1nn(C)cc1C(=O)c1ccccc1 0%
CCn1cc(C(=O)NCC2CCCO2)c(=O)c2cc(S(=O)(=O)N3CCCCC3)ccc21 (configuration not stated) -22.1%
O=[N+]([O-])c1ccc(CN2CC(N3CCC(c4ccccc4)CC3)CS2(=O)=O)cc1 (configuration not stated) -10.2%
CC(=O)Nc1cncc(-c2ccccc2CO)n1 5.55%
O=C(Cc1ccc(Br)cc1)NCCc1ccccc1 -1.81%
CCN(CC)CCOC(=O)c1ccc(NC(=O)CNC(=O)c2ccccc2)cc1 7.44%
O=C1CCN(CCCc2ccccc2)CCN1CCO -16.8%
O=C(COC(=O)c1ccccc1)c1ccc2c(c1)OCCO2 -8.63%
COc1ccc(Cl)cc1-n1c(C)cc(C(=O)OCC(=O)N2CC(=O)Nc3ccccc32)c1C -23.3%
O=C(NCCc1ccccc1)/C(=C\c1ccc([N+](=O)[O-])cc1)NC(=O)c1ccccc1 4.21%
CCCCN1C(=O)C(CC(=O)NCc2cccs2)CC(C(=O)N2CCOCC2)=C1C (configuration not stated) 34.2%
Cc1cc([N+](=O)[O-])ccc1NS(=O)(=O)c1ccccc1 26.9%
CCOc1ccc(N(CC(=O)NCC2CCCO2)S(=O)(=O)c2ccc(C)cc2)cc1 (configuration not stated) 7.07%
CC1(C(=O)NS(=O)(=O)c2ccc(C#N)cc2)CCN1C(=O)c1ccc(C2CCCCC2)cc1 (configuration not stated) 12.1%
Cc1cccc(NC(=S)NC23CN4CN(CN(C4)C2)C3)c1 -14.8%
Cc1cc(C)c(NC(=O)c2oc3ccccc3c2COc2ccccc2)c(C)c1 -17.8%
CCCn1c(N)c(C(=O)CSc2nnc(Cc3cccs3)n2C2CC2)c(=O)[nH]c1=O -3.66%
N#Cc1cc([N+](=O)[O-])ccc1NCC1CCCO1 (configuration not stated) 16.2%
CC(C)(C)NCC(O)COc1cccc2[nH]c(=O)[nH]c12 (configuration not stated) 4.98%
O=[N+]([O-])c1cccc(S(=O)(=O)NCc2ccccn2)c1 11.4%
O=C(Nn1c(SCc2ccc([N+](=O)[O-])cc2)nc2ccccc2c1=O)c1ccc(F)cc1 -1.43%
Cc1cc(OCCCC(=O)Nc2cc(S(=O)(=O)N3CCOCC3)ccc2N2CCOCC2)ccc1Cl -1.02%
NC(=O)c1ccc(N2CCCC2)nc1 5.48%
COC(=O)C1C(=O)NCC1c1ccc(OC)cc1 (configuration not stated) 5.62%
COc1ccc(-c2c(C#N)cnc(C)c2C)c(O)c1OC -20.7%
CCN1C(=O)CS/C1=N\c1nccs1 -5.9%
C[C@@H]1CC2=C(C(=O)OC(C)(C)O2)[C@@H](C2CC2)O1 32.1%
N#CC1(Nc2ccc3c4c(cccc24)CC3)CCCCC1 0%
COc1cccc(-c2cc3nc(NCc4ccccc4OC)n(C)c(=O)c3s2)c1 0.83%
Cc1cc2oc(=O)cc(CN(C)Cc3ccccc3)c2cc1Cl -8.49%
O=C(Nc1ccc2c(c1)OCCO2)C(C1CC1)N1CCC(Cc2ccccc2)CC1 (configuration not stated) 11.6%
O=C1NC[C@H](CCCCN2C[C@H](Cc3ccccc3)N(Cc3ccccc3)C(=O)C2=O)N(CCc2ccc(O)cc2)C1=O 0%
Cc1nn(Cc2ccc(Cl)cc2)c(Cl)c1/C=N/NC(=O)CNc1ccccc1F -13.7%
CC(C)C1CCN(C(=O)C2CCC(=O)N(C3CCCCCC3)C2)CC1 (configuration not stated) -3.63%
O=C(Nc1cccnc1)c1ccc(Cl)cc1[N+](=O)[O-] 0%
CCCOc1ccc(C(=O)CCC(=O)OC(C)C(=O)Nc2ccc(NC(C)=O)cc2)cc1 (configuration not stated) 10.1%
COc1ccc(-c2nc3ccccc3c(=O)n2CCc2ccc(O)cc2)cc1 -13%
CC(Sc1nc2c([nH]c3ccccc32)c(=O)n1C)c1ccccc1 (configuration not stated) 27.7%

Activity change, active:
Cc1cccc(NC(=O)CSC(N)=O)c1C -90.9%
COC(=O)COc1cccc2c(=O)n(CC(=O)NCc3ccccc3)ccc12 -57.4%
CCOC(=O)C1(CCOc2ccccc2)CCN(Cc2ccc(C#CCCO)cc2)CC1 -57.7%
COc1cc(OC)c(C(=O)NC2CCCCCC2)cc1OC -59.1%
CCC(CO)Oc1cc(NC(=O)c2cccc3ccccc23)c2ncn(C(C)C)c2c1 (configuration not stated) -67.6%
Cc1ccc2c(C)c(C(=O)N3CCN(c4ccncc4)CC3)oc2c1C -52.1%
COc1ccc(CN2CCC(n3nccc3NC(=O)CCCc3ccccc3)CC2)cc1C -65%
O=C(CCc1ccccc1)Nc1ncc([N+](=O)[O-])s1 -59.9%
COc1ccc(-c2cc(C(=O)Nc3ccccc3O)c3ccccc3n2)cc1 -84.2%
CCCCCCNC(=O)O[C@H]1CN(C(=O)OC(C)C)N(C(=O)OC(C)C)[C@@H]2CN(S(=O)(=O)c3ccc(C)cc3)C[C@]12O -63.8%
O=C(/C=C/c1ccc(Cl)c([N+](=O)[O-])c1)c1ccc(O)cc1 -99.9%
CCCCc1c(-c2ccc(Cl)cc2)ncn1CCc1ccccc1OC -109%
CCOc1ccc(C(C)=O)cc1COC(=O)c1cnc(Cl)c(Cl)c1 -108%
CN1c2ccc(C=O)c3c(C=O)ccc(c23)N(C)C1(C)C -96.3%
COC(=O)c1ccc(Oc2nc(Nc3ccc(F)cc3)nc(N3CCCC3)n2)cc1 -60.2%
COc1ccc(N2CCC(CNC(=S)Nc3c(C)cccc3C)C2)cc1 (configuration not stated) -82.6%
COc1ccc2cc1Oc1ccc(cc1)C[C@H]1c3cc(c(OC)cc3CCN1C)Oc1c(O)c(OC)cc3c1[C@H](C2)N(C)CC3 -107%
COc1cc2c(cc1OC)C(/C=C/c1ccco1)=NCC2 -75.5%
